Measurements: PubChem BioAssay AID1159580 (chemical genetic matrix, 2015)
The campaign covered roughly 5,500 compounds. About 2,000 (36%) were called active. Not shown: some 18% with an inconclusive outcome. Cut-off read from the data, not from the text of the source: active = normalized growth mostly below about 0.91 (no sharp cut-off); inconclusive = no clear call, values can overlap the other calls; inactive = mostly above about 0.92. This is one part of the list.

Test: chemical genetic growth profiling, strain panel (AID 1159580);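 note: tested at 20 µM; growth read once vehicle control cultures reached saturation at 30 °C; 1 = growth at the plate median or of vehicle wells; lower values mean less growth of the strain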
Conditions: S. cerevisiae deletion strains, growth OD

Measured: normalized growth

CC(=O)Nc1ccc([N+](=O)[O-])cc1[N+](=O)[O-]
active: locus YAR019C, strain CDC15, hits give low values 0.619 | locus YDL101C, strain DUN1, hits give low values 0.671 | locus YDL132W, strain cdc53, hits give low values 0.838 | locus YDL214C, strain PRR2, hits give low values 0.165 | locus YDR054C, strain cdc34, hits give low values 0.625 | locus YDR477W, strain SNF1, hits give low values 0.188 | locus YER123W, strain YCK3, hits give low values 0.114 | locus YER133W, strain GLC7, hits give low values 0.131 | locus YFL029C, strain CAK1, hits give low values 0.605 | locus YFR019W, strain FAB1, hits give low values 0.27 | locus YGR040W, strain KSS1, hits give low values 0.206 | locus YGR052W, strain FMP48, hits give low values 0.175 | locus YGR092W, strain DBF2, hits give low values 0.349 | locus YHR030C, strain SLT2, hits give low values 0.123 | locus YHR079C, strain IRE1, hits give low values 0.388 | locus YHR082C, strain KSP1, hits give low values 0.205 | locus YHR205W, strain SCH9, hits give low values 0.0559 | locus YJL095W, strain BCK1, hits give low values 0.174 | locus YJL157C, strain FAR1, hits give low values 0.307 | locus YJR066W, strain TOR1 (second series), hits give low values 0.145 | locus YJR066W, strain TOR1, hits give low values 0.152 | locus YKL048C, strain ELM1, hits give low values 0.707 | locus YKL067W, strain YNK1, hits give low values 0.284 | locus YKL101W, strain HSL1, hits give low values 0.534 | locus YKL193C, strain SDS22, hits give low values 0.753 | locus YKL203C, strain TOR2, hits give low values 0.213 | locus YLR113W, strain HOG1, hits give low values 0.153 | locus YLR133W, strain CKI1, hits give low values 0.438 | locus YLR403W, strain SFP1, hits give low values 0.21 | locus YML070W, strain DAK1, hits give low values 0.202 | locus YMR205C, strain PFK2 (second series), hits give low values 0.511 | locus YMR277W, strain FCP1, hits give low values 0.668 | locus YNL020C, strain ARK1, hits give low values 0.558 | locus YNL161W, strain CBK1, hits give low values 0.722 | locus YNL183C, strain NPR1, hits give low values 0.105 | locus YNL222W, strain SSU72, hits give low values 0.711 | locus YNL307C, strain MCK1 (second series), hits give low values 0.241 | locus YOL078W, strain AVO1, hits give low values 0.679 | locus YOL136C, strain PFK27, hits give low values 0.227 | locus YOR061W, strain CKA2, hits give low values 0.587 | locus YOR119C, strain RIO1, hits give low values 0.196 | locus YOR231W, strain MKK1, hits give low values 0.396 | locus YPL031C, strain PHO85, hits give low values 0.213 | locus YPL153C, strain RAD53, hits give low values 0.271 | locus YPL204W, strain HRR25, hits give low values 0.276 | locus YPL256C, strain CLN2, hits give low values 0.164 | strain TSCII, hits give low values 0.587
inactive: locus YBL105C, strain PKC1, hits give low values 0.925 | locus YBR135W, strain CKS1, hits give low values 0.911 | locus YBR136W, strain MEC1, hits give low values 0.922 | locus YBR160W, strain CDC28, hits give low values 0.918 | locus YDL017W, strain CDC7, hits give low values 0.927 | locus YDL028C, strain MPS1, hits give low values 0.924 | locus YDL108W, strain KIN28, hits give low values 0.912 | locus YDR052C, strain DBF4, hits give low values 0.931 | locus YDR226W, strain ADK1, hits give low values 0.911 | locus YFL009W, strain cdc4, hits give low values 0.899 | locus YFR003C, strain YPI1, hits give low values 0.926 | locus YFR028C, strain CDC14, hits give low values 0.9 | locus YIL147C, strain SLN1, hits give low values 0.927 | locus YJL128C, strain PBS2, hits give low values 0.878 | locus YJR016C, strain ILV3, hits give low values 0.924 | locus YNL006W, strain LST8, hits give low values 0.927 | locus YNL207W, strain RIO2, hits give low values 0.909 | locus YOR329C, strain SCD5, hits give low values 0.929 | locus YPL209C, strain IPL1, hits give low values 0.915 | locus YPR025C, strain CCL1, hits give low values 0.92 | locus YPR106W, strain ISR1, hits give low values 0.926 | locus YPR111W, strain DBF20, hits give low values 0.902 | strain NNK1, hits give low values 0.931
